The list is not random: actives were taken first. Their share in the collection is about 3.9%.
aSyn 5UTR inh: MLPCN primary screen, SNCA 5' untranslated region | actives 0.82% (n = 300,000) | inhibition, % (tested at 7.5 µM) | AID 1813 | alpha-synuclein 5'UTR reporter, inhibitor activity; in the data active = inhibition above about 60%; inconclusive = no clear call, values can overlap the other calls;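 note: H4 neuroglioblastoma cells stably carrying SNCA 5'UTR luciferase fusion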
TROY NFkB inh: TROY signaling inhibition | Q293 LMP1-TROYcd NF-kB luciferase reporter, 4 h | inhibition, % at 10 µM | actives 0.98% (n = 360,000);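 active = compounds whose plate-normalised and pattern-corrected inhibition of the luciferase reporter signal at the single screening dose is 50% or more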
TWEAK-Fn14 inh: blocks TWEAK-Fn14 interaction in a reporter cell assay; TWEAK-stimulated Fn14 reporter cells, luciferase luminescence, 8 h; inhibition, % at 10 µM; actives 2% (n = 360,000); AID 1159606; in the data active = inhibition above about 50%
HSP90 inh: inhibitors of HSP90 luciferase refolding in rabbit reticulocyte lysate. luciferase refolding luminescence, 3 h. actives 0.91% (n = 290,000). inhibition, % at 5.6 µM. AID 1789;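 active = inhibition above the screen-wide mean plus 3 SD, computed separately per campaign, cut at about 16% in these data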;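 note: inhibitors lower the luminescence because luciferase stays unfolded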
HIF-2a block: blocks HIF-2a reporter activity; 786-0 RCC cells HIF-2a reporter, luciferase luminescence, overnight; inhibition, % at 18.8 µM; actives 0.72% (n = 360,000); AID 624352;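 active = inhibition of the luminescence signal of 40% or more relative to plate controls, in a single-dose primary screen at 18.75 µM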
TRAIL sens C8: sensitizes caspase-8 expressing cells to TRAIL; NB7+C8 cells + TRAIL, ATPlite viability luminescence; inhibition (viability loss, TRAIL sensitization), % at 10 µM; actives 1% (n = 360,000); AID 624354;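 active = compounds causing at least 50% loss of cell viability in the single-dose screen, relative to plate controls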
Large screens that a line does not name were inactive.

COc1ccccc1C(=O)COC(=O)CNS(=O)(=O)c1ccc(C)c(C)c1	none (no result: HSP90 inh)
COCCNC(=O)C1(C)CCCN(Cc2ccc3ccccc3c2Br)C1 (configuration not stated)	none (no result: aSyn 5UTR inh, HSP90 inh)
Cc1cc(/C=C\c2ccc3cc(N(C)C)ccc3[n+]2C)c(C)n1-c1ccccc1	TRAIL sens C8 60 (no result: aSyn 5UTR inh, HSP90 inh)
Nc1ccc2c(c1)C1(CCC2)NC(=O)NC1=O (configuration not stated)	none (no result: aSyn 5UTR inh, HSP90 inh)
CC(C)CCCCCCCCCCCCC(=O)NCC(=O)NC1C(C)OC(Nc2ncnc3nc[nH]c23)C(O)C1O (configuration not stated)	TROY NFkB inh 77, TWEAK-Fn14 inh 97, HIF-2a block 79 (no result: aSyn 5UTR inh, HSP90 inh)
CCOC(=O)C1(Cc2cccc(OC)c2)CCCN(C(=O)c2ccc(OC)o2)C1 (configuration not stated)	TWEAK-Fn14 inh 98
CC1=NNC(=O)/C1=C\c1cn(-c2ccccc2)nc1-c1cccs1	TROY NFkB inh 88, TWEAK-Fn14 inh 109, HIF-2a block 94
COc1ccccc1CNC(=O)c1ccc2nc(C)c(N(C)Cc3ccc(NC(C)=O)cc3)n2c1	none (no result: aSyn 5UTR inh, HSP90 inh)
COC(=O)c1ccc(Oc2nc(Nc3ccccc3)nc(N(C)C)n2)cc1	none
Cc1noc(C)c1NC(=O)Nc1ccc2c(c1)C(=O)N([C@H](C)CO)C[C@@H](C)[C@@H](CN(C)S(=O)(=O)c1cn(C)cn1)OCCCC[C@H](C)O2	none (no result: aSyn 5UTR inh, HSP90 inh)
C[C@H](CO)N1C[C@H](C)[C@@H](CN(C)C(=O)Nc2ccc(C(F)(F)F)cc2)Oc2c(NC(=O)CCC(F)(F)F)cccc2C1=O	none (no result: aSyn 5UTR inh, HSP90 inh)
NC(N)=NCCCS(=O)(=O)Nc1ccc(Nc2c3ccccc3nc3cc([N+](=O)[O-])ccc23)cc1	none (no result: aSyn 5UTR inh, HSP90 inh)
CCC(=O)C1CCCN(C(=O)c2ccc(OC3CCN(C(=O)CCOC)CC3)cc2)C1 (configuration not stated)	TWEAK-Fn14 inh 88
CCc1nnc(NC(=O)C2Cc3ccccc3CN2S(=O)(=O)CC)s1 (configuration not stated)	none
COC(=O)[C@]12CCCCC=C1N(Cc1cccc3ccccc13)C(=O)[C@H](CC(=O)NCc1cccs1)C2	none (no result: aSyn 5UTR inh, HSP90 inh)
Cc1ccc(N(C)C(=O)C2CCCN2S(=O)(=O)c2ccc3c(c2)n(C)c(=O)c(=O)n3C)cc1 (configuration not stated)	TWEAK-Fn14 inh 66
Cc1nnc(NC(=O)CSc2cn(CCNC(=O)c3ccccc3)c3ccccc23)s1	none
CCOC(=O)C1=C(c2ccccc2)NC(=O)NC1c1ccc(O)c(Cl)c1 (configuration not stated)	TWEAK-Fn14 inh 73
O=C(O)C(=Cc1ccc([N+](=O)[O-])cc1)c1cccc(Cl)c1	none (no result: aSyn 5UTR inh, HSP90 inh)
O=C(NCCN1CCCCC1)Nc1cccc(F)c1	HSP90 inh 16
O=C(CCNC(=O)c1ccccc1Cl)Nc1nc(-c2ccc3ccccc3c2)cs1	TWEAK-Fn14 inh 53
COc1ccc(C(=O)Nc2cc(C)on2)cc1	TRAIL sens C8 57
CN1C(=O)C2(NC(=O)c3ccccc3N2C)c2ccccc21 (configuration not stated)	none
O=C(Nc1cccc([N+](=O)[O-])c1)c1ccc(-c2ccccc2)cc1	none
COn1c(SCc2ccc(Cl)cc2)nc2ccccc2c1=O	TRAIL sens C8 60
COc1ccc(C(=O)Nc2ccccc2C(=O)Nc2cc(C)ccn2)cc1	TRAIL sens C8 68.0
CCOc1ccc(-n2nc3cc(C)c(N)cc3n2)cc1	TRAIL sens C8 59
COc1ccc(N=C2SC(CC(=O)Nc3cccc(Cl)c3)C(=O)N2Cc2ccco2)cc1 (configuration not stated)	TWEAK-Fn14 inh 53
Cc1c(NC(=O)c2cccc(NC(=O)COc3ccccc3C#N)c2)c(=O)n(-c2ccccc2)n1C	HIF-2a block 44.7 (no result: aSyn 5UTR inh, HSP90 inh)
CCN(CC(=O)Nc1ccc2c(c1)OCCO2)C(=O)COc1cc(C)ccc1Cl	TWEAK-Fn14 inh 87 (no result: HSP90 inh)
N#C/C(=C\c1ccc(O)c([N+](=O)[O-])c1)c1nc2ccccc2s1	TROY NFkB inh 50, TWEAK-Fn14 inh 53
COc1ccc(-c2nc3ccccc3n(CC(C)C)c2=O)cc1	none (no result: aSyn 5UTR inh, TROY NFkB inh, TWEAK-Fn14 inh, HSP90 inh)
NC(=O)c1cc(Cl)ccc1OCC(=O)Nc1ccc2c(c1)OCO2	TRAIL sens C8 69 (no result: aSyn 5UTR inh, HSP90 inh)
S=C(NCc1ccccc1)Nc1cccc2ccccc12	none
CCCCOc1ccc(-c2cnc3ccccc3n2)cc1	aSyn 5UTR inh 101, TROY NFkB inh 52, TWEAK-Fn14 inh 79
O=C(c1ccc(CSc2ccc(Cl)cc2)o1)N1CCOCC1	none (no result: aSyn 5UTR inh, HSP90 inh)
Cc1ccc(O)c(/C=N/NC(=O)c2[nH]ncc2Br)c1	none
CCOC(=O)Cc1ccc(Nc2nc(NCc3cccs3)nc3ccsc23)cc1	TROY NFkB inh 55, TWEAK-Fn14 inh 65 (no result: aSyn 5UTR inh, HSP90 inh)
Cc1cccc(-n2c(N)cc(=O)nc2SCC(=O)Nc2nnc(CC(C)C)s2)c1	none (no result: TROY NFkB inh, TWEAK-Fn14 inh, HIF-2a block, TRAIL sens C8)
COc1cc2c(cc1OC)-c1cc(Nc3ccc4c(c3)OCCO4)nc(=O)n1CC2	TROY NFkB inh 79, TWEAK-Fn14 inh 86
CC1(C)CC(=O)C=C(c2n[nH]nc2C2=CCCCC2)C1	none (no result: aSyn 5UTR inh, HSP90 inh)
O=C(c1cnc(Cl)c(Cl)c1)N1CCN(S(=O)(=O)c2ccc3ccccc3c2)CC1	TRAIL sens C8 48.1 (no result: aSyn 5UTR inh, HSP90 inh)
COc1ccc(Nc2cc3n(c(=O)n2)CCc2cc(OC)c(OC)cc2-3)cc1	none
CCN(CC)c1ccc(C=Nc2ccc(N(C)C)cc2)c(O)c1	TWEAK-Fn14 inh 58
CCOC(=O)CCCCCC(=O)Nc1ccc2c(c1)C(=O)N([C@H](C)CO)C[C@@H](C)[C@@H](CN(C)C(=O)CCC(F)(F)F)OCCCC[C@H](C)O2	none (no result: aSyn 5UTR inh, HSP90 inh)
Cc1ccc(C)c(C(=O)NC(C)CCc2ccccc2)c1 (configuration not stated)	none
O=C(Cc1cccc(C(F)(F)F)c1)NCc1cccc(Cl)c1	none
O=C(/C=C/c1cccc([N+](=O)[O-])c1)c1ccco1	none
CN(CCc1ccccc1)C(=O)c1ccc(NC(=O)Cc2ccc(NC(=O)C3CCN(S(=O)(=O)c4cccc([N+](=O)[O-])c4)CC3)cc2)cc1	none (no result: aSyn 5UTR inh, HSP90 inh)
CCC/C=C/c1ccc(CN2C(C(C)C)C(=O)N(Cc3cn(CCC4OCCO4)nn3)CCS2(=O)=O)cc1 (configuration not stated)	none (no result: aSyn 5UTR inh, HSP90 inh)
CC(C)c1nc2sc3c(NCc4ccco4)ncnc3c2c2c1COC(C)(C)C2	aSyn 5UTR inh 71.0, TWEAK-Fn14 inh 52.3 (no result: TROY NFkB inh)
Cc1occc1C(=O)NC(C)CCc1ccccc1 (configuration not stated)	TWEAK-Fn14 inh 52 (no result: TROY NFkB inh)
O=C(Nc1cc(S(=O)(=O)Nc2ccc(Cl)cc2)ccc1O)c1ccc(S(=O)(=O)N2CCCCCC2)cc1	TROY NFkB inh 57
CC1Cc2cc(-c3csc(NC(=O)Cc4cccs4)n3)ccc2N1S(C)(=O)=O (configuration not stated)	TROY NFkB inh 75, TWEAK-Fn14 inh 101
COc1ccc(/C=N/NC(=O)c2cc(C)n(-c3ccccc3)c2C)cc1OC	TROY NFkB inh 62
CC(CCc1ccccc1)NC(=O)COC(=O)c1ccc([N+](=O)[O-])cc1 (configuration not stated)	none
C=CC1=CCN(S(=O)(=O)C(C)(C)C)[C@H]1CCO	none (no result: aSyn 5UTR inh, HSP90 inh)
COC(=O)[C@@]1(Sc2ccc(C)cc2)CC(=O)N[C@@H]1c1ccc(C(F)(F)F)cc1	none (no result: aSyn 5UTR inh, HSP90 inh)
c1ccc(-c2nnnc3ccccc23)cc1	none
O=C(CCSc1nc2ccccc2s1)N/N=C/c1c(O)ccc2ccccc12	aSyn 5UTR inh 66
Nc1nc(CCl)nc(Nc2ccccc2)n1	none
COc1cccc(NC(=O)c2ccc(OC(F)(F)F)cc2)c1	TRAIL sens C8 49 (no result: HSP90 inh)

Bioassay records from PubChem BioAssay.
